PubChem BioAssay (NCI)
Compounds without any hit were thinned out: in the full panel of roughly 79,000, 15% have a hit. Rule as the data show it: active = growth inhibition above about 70%; inactive = the rest. *1 amine or outer side, *2 acyl side, *3 side chain or, on linkers, in order; H or OH if unused. Where a SMILES comes first, the peptide text is derived from it. Bridges are numbered along the chain shown (N, C = ends). Roman numbers before positions name the chains, in order. [ ]: non-standard residue; d: D form. Actinocin(9to1) = Cc1c2oc3c(C)ccc(C(=O)[*:1])c3nc-2c(C(=O)[*:2])c(N)c1=O; NMeF = CN[CH](Cc1ccccc1)C(=O)O; Ac5c = NC1(C(=O)O)CCCC1; Sar = CNCC(=O)O

Assays:
[1] = NCI Yeast Anticancer Drug Screen. Data for the rad50 strain (AID 155);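 also: 0% = growth of vehicle-only cultures of the same strain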; settings: S. cerevisiae rad50 strain growth inhibition; at 50.0 µM; hits give high values
In short: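 Inhibition values express reduced yeast growth in compound-treated cultures relative to vehicle-treated controls.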

[2] = NCI Yeast Anticancer Drug Screen. Data for the mec2-1 strain (AID 157); settings: S. cerevisiae mec2-1 strain, at 50.0 µM, hits give high values
In short: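 Readout is yeast growth inhibition, normalised to vehicle-treated controls, in the mec2-1 strain exposed to compound.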

[3] = NCI Yeast Anticancer Drug Screen. Data for the sgs1 mgt1 strain (AID 161);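 also: 0% = growth of cultures given vehicle only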; settings: S. cerevisiae sgs1 mgt1 strain, at 50.0 µM, hits give high values
In short: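 This yeast growth screen uses a strain with defined DNA-repair lesions; compound-treated growth is compared with vehicle-treated growth.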

[4] = NCI Yeast Anticancer Drug Screen. Data for the cln2 rad14 strain (AID 165);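 also: 0% = growth equal to vehicle treated cultures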; settings: S. cerevisiae cln2 rad14 strain, at 50.0 µM, hits give high values
In short: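 Relative to vehicle controls, growth inhibition of compound-treated cln2 rad14 yeast was recorded.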

[5] = NCI Yeast Anticancer Drug Screen. Data for the bub3 strain (AID 167); settings: S. cerevisiae bub3 mutant strain, at 50.0 µM, hits give high values
In short: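 Steps: expose the mutant yeast strain to compound; grow alongside vehicle-treated cultures; measure growth; express inhibition against the vehicle cultures.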

[6] = NCI Yeast Anticancer Drug Screen. Data for the mlh1 rad18 strain (AID 175); settings: S. cerevisiae mlh1 rad18 strain growth inhibition; at 50.0 µM; hits give high values
In short: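 Test agents were incubated with a yeast strain of defined genotype (DNA damage repair defect). Inhibition of growth was derived by comparison with vehicle-exposed cultures.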

Measured: growth inhibition

Clc1ccc(OCC(COc2ccc(Cl)cc2)(COc2ccc(Cl)cc2)COc2ccc(Cl)cc2)cc1
inactive: [1] -0.75% | [2] 2.75% | [3] -4.8% | [4] 5.9% | [5] -4.45% | [6] 0.7%

Cc1ccc(S(=O)(=O)NC(C)C(=O)O)cc1 (stereo not given)
inactive: [1] -1.5% | [2] -6.65% | [3] 4.9% | [4] 3.2% | [5] -7.65% | [6] 4.6%

N#CC1(C#N)C(c2ccccc2)C1(C#N)C(N)=O (stereo not given)
inactive: [1] -13.2% | [2] 11.4% | [3] -22.9% | [4] -20.6% | [5] -6.7% | [6] -27.5%

OCCSC(SCCO)=C(SCCO)SCCO
inactive: [1] 9.85% | [2] -15.7% | [3] -1.55% | [4] -13.2% | [5] 1.35% | [6] 2.75%

CN(C)c1ccc([O-])cc1.CN(C)c1ccc([O-])cc1.CN(C)c1ccc([O-])cc1.CN(C)c1ccc([O-])cc1.[Ti+4]
inactive: [1] 26.9% | [2] -19.4% | [3] 4.65% | [4] 19.3% | [5] 4.95% | [6] -2.6%

Cc1cc(=O)n2c(c1)[nH]c1ccccc12
inactive: [1] 3.25% | [2] 0.3% | [3] -5.55% | [4] -0.95% | [5] 1.75% | [6] 1.65%

CCCCS(=O)(=O)N(CCC)CCC
inactive: [1] 9.55% | [2] -13.6% | [3] 5.25% | [4] -18.1% | [5] -3.95% | [6] -13.3%

CC(=O)CC1CCCC1
inactive: [1] 19.4% | [2] 0.6% | [3] 19.9% | [4] 15.9% | [5] 5.3% | [6] 17.9%

C1#CCSCC#CCSC1
inactive: [1] 14.2% | [2] 3.4% | [3] 11.1% | [4] 24.2% | [5] 40% | [6] 24%

O=C1OC(c2cccc3ccc(Br)cc23)c2ccccc21 (stereo not given)
inactive: [1] 21.1% | [2] 0.5% | [3] 6.2% | [4] 19.5% | [5] 16.1% | [6] 3.45%

N#Cc1cc2ccccc2c2ccccc12
inactive: [1] 8.6% | [2] -4.15% | [3] 5.85% | [4] 12.3% | [5] -11.2% | [6] 18.4%

CCC(=O)Nc1cc(Cl)ccc1C
inactive: [1] 46.6% | [2] 31.4% | [3] 26.3% | [4] 23.4% | [5] 9.25% | [6] 26.3%

Cn1c(=O)c2ccccc2c2cc(Br)ccc21
inactive: [1] 41.1% | [2] 6.05% | [3] 4.15% | [4] -14.8% | [5] 7.8% | [6] 20.6%

Cc1ccc(-n2cc(-c3ccc(Cl)cc3)c3c2N=CN2NC(c4cccs4)=NC32)cc1 (stereo not given)
inactive: [1] -32.8% | [2] -5.8% | [3] -18.9% | [4] 5.5% | [5] -16.7% | [6] -17.3%

COC(=O)C(C)(C)c1ccccc1C(C)(C)C(=O)OC
inactive: [1] -5.85% | [2] 6.05% | [3] -1.4% | [4] -7.95% | [5] 9.35% | [6] 3.9%

CO/N=C(\C(=O)OC(=NC1CCCCC1)NC1CCCCC1)c1csc(NC(c2ccccc2)(c2ccccc2)c2ccccc2)n1
inactive: [1] -5.15% | [2] -7.85% | [3] -5.4% | [4] -7.8% | [5] -0.3% | [6] -6.5%

CC1(C)CC(=O)C(/C=N/C(=S)NCc2ccccc2)=C(O)C1
inactive: [1] -35.4% | [2] -49.1% | [3] -16% | [4] 14.4% | [5] -2.45% | [6] -20.8%

CC(C)(C)c1ccc(O)c(Sc2cc(C(C)(C)C)ccc2O)c1
inactive: [1] 5.8% | [2] -24.9% | [3] 7.95% | [4] -33.4% | [5] 12.6% | [6] -15.2%

CC(=O)OCC1OC(n2nc(/C=C/c3ccccc3)c(=O)n(-c3ccccc3)c2=S)C(OC(C)=O)C(OC(C)=O)C1OC(C)=O (stereo not given)
inactive: [1] 0.1% | [2] 20.6% | [3] 8.85% | [4] -10.3% | [5] -0.45% | [6] 31.9%

C[CH2][Sn]([CH2]C)([O]C(=O)c1ccc(OC)c(OC)c1OC)[O]C(=O)c1ccc(OC)c(OC)c1OC
inactive: [1] 41.5% | [2] 27.6% | [3] 24.6% | [4] 28.3% | [5] 19.4% | [6] 24.8%

CCN(CC)CCOC(=O)C(c1ccccc1)C1C=CCCC1 (stereo not given)
inactive: [1] 38.8% | [2] 2.6% | [3] 19.1% | [4] -1.15% | [5] -3.1% | [6] 30.4%

CC(=O)c1cccc2ccccc12
inactive: [1] -7.8% | [2] 5.55% | [3] 3.65% | [4] -9.1% | [5] -11.1% | [6] -5.95%

O=C(N/N=C/c1cccc(F)c1)c1ccncc1
inactive: [1] 8.4% | [2] 1% | [3] -2.05% | [4] -23.9% | [5] -0.35% | [6] 8.35%

C/C(=N\NC(=S)NCCCCNC(=S)N/N=C(\C)c1ccccn1)c1ccccc1
inactive: [1] -4.15% | [2] 36.1% | [3] 14.7% | [4] 3.65% | [5] 38.4% | [6] 13.9%

Cc1ccc(OC/C=C/c2ccc([N+](=O)[O-])cc2)cc1
inactive: [1] -1.45% | [2] -9.3% | [3] -7.4% | [4] -58.8% | [5] -4.55% | [6] -19.2%

COC1=C(OC)C(=O)c2cc(SC)c(=O)c(SC)cc2C1=O
inactive: [1] -54.8% | [2] -29.2% | [3] -40.5% | [4] -22.1% | [5] -54.6% | [6] -60.2%

Cn1c(=O)[nH]c2c(c1=O)CCCS2
inactive: [1] 3.75% | [2] 6.4% | [3] 20.4% | [4] 0.65% | [5] -19.6% | [6] -10.1%

Cc1onc(-c2c(F)cccc2Cl)c1C(=O)OCc1c(F)cccc1Cl
inactive: [1] 6.8% | [2] -2.15% | [3] 20.9% | [4] 11.5% | [5] 25.1% | [6] 24.5%

CCOC(=O)C(/C(=N\NC(=O)OC)C(=O)Nc1cc(OC)ccc1OC)c1cnc2ccccc2n1 (stereo not given)
inactive: [1] -6.15% | [2] -2.75% | [3] -45.4% | [4] 18.8% | [5] 15.4% | [6] 0.7%

CC(C)C(NC(=O)C1CSC(C)(C)N1C=O)C(=O)O (stereo not given)
inactive: [1] -1.6% | [2] -0.1% | [3] -3.3% | [4] -8.35% | [5] 6.55% | [6] 2.25%

CCCNC(=O)Nc1ccc2c(c1)Cc1cc([N+](=O)[O-])ccc1-2
inactive: [1] -12.2% | [2] 2.5% | [3] -4.3% | [4] -42% | [5] 6.75% | [6] -14.3%

CC1=NN(C(=O)c2ccc(Cl)cc2)C(=O)C1N=Nc1ccc(S(=O)(=O)Nc2ccccn2)cc1 (stereo not given)
inactive: [1] -0.85% | [2] 16.8% | [3] 14.7% | [4] 20.2% | [5] -10.6% | [6] 30.7%

Cc1c2oc3c(C)ccc(C(=O)NC4C(=O)NC(C(C)C)C(=O)N5CCCC5C(=O)N(C)CC(=O)N(C)C(Cc5ccccc5)C(=O)OC4C)c3nc-2c(C(=O)NC2C(=O)NC(C(C)C)C(=O)N3CCCC3C(=O)N(C)CC(=O)N(C)C(Cc3ccccc3)C(=O)OC2C)c(N)c1=O (stereo not given) (I: TVP[Sar][NMeF] / II: TVP[Sar][NMeF]; ester I:1-I:C, II:1-II:C; linker I:N-II:N via Actinocin(9to1); configuration not given here)
inactive: [1] -0.6% | [2] 6.05% | [3] -12.7% | [4] 2.15% | [5] -23.6% | [6] -27.4%

NC1(C(=O)NC2(C(=O)O)CCCC2)CCCC1 (H-[Ac5c]-[Ac5c]-OH)
inactive: [1] 8.75% | [2] 2.85% | [3] 0.8% | [4] -6.65% | [5] -42.9% | [6] 40.4%

CN1CCCCC1C(O)CO (stereo not given)
inactive: [1] 11.4% | [2] -5.7% | [3] -8.05% | [4] -47.4% | [5] -3.2% | [6] -27.1%
